# In PubChem BioAssay AID1159580 (chemical genetic matrix, 2015):
# Among all 5,500 compounds or so, about 2,000 (36%) were called active. About 18% were inconclusive and are not listed. The list shows a part of the results. Values without a mark were called inactive. Cut-off read from the data, not from the text of the source: active = normalized growth mostly below about 0.91 (no sharp cut-off); inconclusive = no clear call, values can overlap the other calls; inactive = mostly above about 0.92.
# Experiment: chemical genetic growth profiling, strain panel (AID 1159580);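 note: tested at 20 µM; growth read once vehicle control cultures reached saturation at 30 °C; 1 = growth at the plate median or of vehicle wells; lower values mean less growth of the strain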
# Conditions: growth OD
smiles,measurement,setting,value
Cc1cc(=O)[nH]c(=S)[nH]1,normalized growth,"S. cerevisiae deletion strains, locus YJR075W, strain HOC1, hits give low values",1.02
same,normalized growth,"S. cerevisiae deletion strains, locus YKL009W, strain mrt4, hits give low values",0.999
same,normalized growth,"S. cerevisiae deletion strains, locus YKL068W, hits give low values",1
same,normalized growth,"S. cerevisiae deletion strains, locus YKL085W, strain MDH1 (second series), hits give low values",0.977
same,normalized growth,"S. cerevisiae deletion strains, locus YKL085W, strain MDH1, hits give low values",0.977
same,normalized growth,"S. cerevisiae deletion strains, locus YKL160W, strain elf1, hits give low values",0.974
same,normalized growth,"S. cerevisiae deletion strains, locus YKL190W, strain CNB1, hits give low values",1
same,normalized growth,"S. cerevisiae deletion strains, locus YKR001C, strain vps1, hits give low values",1.01
same,normalized growth,"S. cerevisiae deletion strains, locus YKR026C, strain gcn3, hits give low values",0.992
same,normalized growth,"S. cerevisiae deletion strains, locus YKR091W, strain srl3, hits give low values",0.967
same,normalized growth,"S. cerevisiae deletion strains, locus YLL001W, strain dnm1, hits give low values",1.01
same,normalized growth,"S. cerevisiae deletion strains, locus YLL026W, hits give low values",0.979
same,normalized growth,"S. cerevisiae deletion strains, locus YLL041C, strain sdh2, hits give low values",0.978
same,normalized growth,"S. cerevisiae deletion strains, locus YLR027C, strain aat2, hits give low values",0.973
same,normalized growth,"S. cerevisiae deletion strains, locus YLR039C, strain RIC1, hits give low values",1.03
same,normalized growth,"S. cerevisiae deletion strains, locus YLR058C, strain SHM2, hits give low values",1.01
same,normalized growth,"S. cerevisiae deletion strains, locus YLR102C, strain apc9, hits give low values",1
same,normalized growth,"S. cerevisiae deletion strains, locus YLR113W, strain HOG1, hits give low values",1.03
same,normalized growth,"S. cerevisiae deletion strains, locus YLR221C, strain rsa3, hits give low values",0.973
same,normalized growth,"S. cerevisiae deletion strains, locus YLR258W, strain gsy2, hits give low values",0.98
same,normalized growth,"S. cerevisiae deletion strains, locus YLR262C, strain YPT6 (second series), hits give low values",0.981
same,normalized growth,"S. cerevisiae deletion strains, locus YLR262C, strain YPT6, hits give low values",1.07
same,normalized growth,"S. cerevisiae deletion strains, locus YLR268W, strain sec22, hits give low values",1.08
same,normalized growth,"S. cerevisiae deletion strains, locus YLR320W, strain mms22, hits give low values",0.956
same,normalized growth,"S. cerevisiae deletion strains, locus YLR330W, strain CHS5, hits give low values",1.01
same,normalized growth,"S. cerevisiae deletion strains, locus YLR342W, strain FKS1 (second series), hits give low values",1
same,normalized growth,"S. cerevisiae deletion strains, locus YLR342W, strain FKS1, hits give low values",0.985
same,normalized growth,"S. cerevisiae deletion strains, locus YLR357W, strain rsc2, hits give low values",0.944
same,normalized growth,"S. cerevisiae deletion strains, locus YLR370C, strain arc18, hits give low values",0.973
same,normalized growth,"S. cerevisiae deletion strains, locus YLR371W, strain rom2, hits give low values",1.02
same,normalized growth,"S. cerevisiae deletion strains, locus YLR384C, strain iki3, hits give low values",0.989
same,normalized growth,"S. cerevisiae deletion strains, locus YLR418C, strain cdc73, hits give low values",1.02
same,normalized growth,"S. cerevisiae deletion strains, locus YML016C, strain PPZ1, hits give low values",1.01
same,normalized growth,"S. cerevisiae deletion strains, locus YML032C, strain rad52, hits give low values",1.04
same,normalized growth,"S. cerevisiae deletion strains, locus YML120C, strain ndi1, hits give low values",0.972
same,normalized growth,"S. cerevisiae deletion strains, locus YML124C, strain tub3, hits give low values",1
same,normalized growth,"S. cerevisiae deletion strains, locus YMR058W, strain fet3, hits give low values",0.976
same,normalized growth,"S. cerevisiae deletion strains, locus YMR078C, strain ctf18, hits give low values",1.01
same,normalized growth,"S. cerevisiae deletion strains, locus YMR125W, strain sto1, hits give low values",0.933
same,normalized growth,"S. cerevisiae deletion strains, locus YMR129W, hits give low values",0.969
same,normalized growth,"S. cerevisiae deletion strains, locus YMR205C, strain PFK2, hits give low values",0.976
same,normalized growth,"S. cerevisiae deletion strains, locus YMR223W, strain ubp8, hits give low values",0.989
same,normalized growth,"S. cerevisiae deletion strains, locus YMR231W, strain pep5, hits give low values",1
same,normalized growth,"S. cerevisiae deletion strains, locus YMR263W, strain SAP30, hits give low values",1.03
same,normalized growth,"S. cerevisiae deletion strains, locus YMR307W, strain GAS1, hits give low values",1.05
same,normalized growth,"S. cerevisiae deletion strains, locus YNL067W, strain RPL9B, hits give low values",1.02
same,normalized growth,"S. cerevisiae deletion strains, locus YNL071W, strain lat1, hits give low values",0.963
same,normalized growth,"S. cerevisiae deletion strains, locus YNL128W, strain TEP1, hits give low values",1
same,normalized growth,"S. cerevisiae deletion strains, locus YNL153C, strain GIM3, hits give low values",1.03
same,normalized growth,"S. cerevisiae deletion strains, locus YNL183C, strain NPR1, hits give low values",0.977
same,normalized growth,"S. cerevisiae deletion strains, locus YNL209W, strain ssb2, hits give low values",0.973
same,normalized growth,"S. cerevisiae deletion strains, locus YNL233W, strain BNI4, hits give low values",1.02
same,normalized growth,"S. cerevisiae deletion strains, locus YNL248C, strain rpa49, hits give low values",0.872 (active)
same,normalized growth,"S. cerevisiae deletion strains, locus YNL250W, strain rad50, hits give low values",1.01
same,normalized growth,"S. cerevisiae deletion strains, locus YNL271C, strain bni1, hits give low values",1.01
same,normalized growth,"S. cerevisiae deletion strains, locus YNL298W, strain CLA4, hits give low values",1.01
same,normalized growth,"S. cerevisiae deletion strains, locus YNL307C, strain MCK1, hits give low values",1.01
same,normalized growth,"S. cerevisiae deletion strains, locus YNL322C, strain KRE1 (second series), hits give low values",0.969
same,normalized growth,"S. cerevisiae deletion strains, locus YNL322C, strain KRE1, hits give low values",1
same,normalized growth,"S. cerevisiae deletion strains, locus YNR049C, strain mso1, hits give low values",0.978
same,normalized growth,"S. cerevisiae deletion strains, locus YNR052C, strain pop2, hits give low values",1.01
same,normalized growth,"S. cerevisiae deletion strains, locus YOL006C, strain TOP1, hits give low values",1.08
same,normalized growth,"S. cerevisiae deletion strains, locus YOL012C, strain htz1",1.27
same,normalized growth,"S. cerevisiae deletion strains, locus YOL147C, strain pex11, hits give low values",1
same,normalized growth,"S. cerevisiae deletion strains, locus YOR001W, strain rrp6, hits give low values",0.975
same,normalized growth,"S. cerevisiae deletion strains, locus YOR061W, strain CKA2, hits give low values",1.01
same,normalized growth,"S. cerevisiae deletion strains, locus YOR069W, strain VPS5, hits give low values",1.01
same,normalized growth,"S. cerevisiae deletion strains, locus YOR070C, strain gyp1, hits give low values",0.987
same,normalized growth,"S. cerevisiae deletion strains, locus YOR080W, strain dia2, hits give low values",0.965
same,normalized growth,"S. cerevisiae deletion strains, locus YOR083W, strain WHI5, hits give low values",0.964
same,normalized growth,"S. cerevisiae deletion strains, locus YOR106W, strain vam3, hits give low values",0.999
same,normalized growth,"S. cerevisiae deletion strains, locus YOR136W, strain idh2, hits give low values",1
same,normalized growth,"S. cerevisiae deletion strains, locus YOR144C, strain elg1, hits give low values",1
same,normalized growth,"S. cerevisiae deletion strains, locus YOR184W, strain ser1, hits give low values",1.01
same,normalized growth,"S. cerevisiae deletion strains, locus YOR231W, strain MKK1, hits give low values",1.03
same,normalized growth,"S. cerevisiae deletion strains, locus YOR265W, strain rbl2, hits give low values",0.98
same,normalized growth,"S. cerevisiae deletion strains, locus YOR270C, strain vph1, hits give low values",0.976
same,normalized growth,"S. cerevisiae deletion strains, locus YOR290C, strain snf2, hits give low values",0.94
same,normalized growth,"S. cerevisiae deletion strains, locus YOR316C, strain cot1, hits give low values",1.01
same,normalized growth,"S. cerevisiae deletion strains, locus YPL051W, strain arl3, hits give low values",0.982
same,normalized growth,"S. cerevisiae deletion strains, locus YPL055C, strain LGE1, hits give low values",1
same,normalized growth,"S. cerevisiae deletion strains, locus YPL078C, strain atp4, hits give low values",0.973
same,normalized growth,"S. cerevisiae deletion strains, locus YPL106C, strain sse1, hits give low values",0.919
same,normalized growth,"S. cerevisiae deletion strains, locus YPL240C, strain hsp82, hits give low values",0.958
same,normalized growth,"S. cerevisiae deletion strains, locus YPL241C, strain CIN2, hits give low values",1.01
same,normalized growth,"S. cerevisiae deletion strains, locus YPL256C, strain CLN2, hits give low values",1.12
same,normalized growth,"S. cerevisiae deletion strains, locus YPR119W, strain clb2, hits give low values",1
same,normalized growth,"S. cerevisiae deletion strains, locus YPR141C, strain kar3, hits give low values",1
same,normalized growth,"S. cerevisiae deletion strains, locus YPR163C, strain tif3, hits give low values",1.01
same,normalized growth,"S. cerevisiae deletion strains, locus YPR167C, strain met16, hits give low values",1.01
same,normalized growth,"S. cerevisiae deletion strains, strain wtn01, hits give low values",1.03
same,normalized growth,"S. cerevisiae strains, strain wild type, hits give low values",1.01
